Source: PubChem (The Scripps Research Institute Molecular Screening Center)
An excerpt weighted towards active compounds, which were near 3.4% of everything screened.
HGIII-sPLA2 inh = human group III sPLA2 inhibitors, primary screen, biochemical, QFRET, BODIPY PC-A2 liposome substrate; QFRET BODIPY PC-A2 liposome hydrolysis, fluorescence; inhibition, % at 12.2 µM; 0.56% of 370,000 active; AID 743126, 2013;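 active = inhibition above mean plus 3 SD of compounds lying within the high and low control bounds, cut at about 19% in these data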;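 also: 0% = median of test compound wells and 100% = no enzyme DMSO wells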
ADAM10 inh = human ADAM10 inhibitors, primary screen, biochemical, QFRET, HTS. Disintegrin and metalloproteinase domain-containing protein 10 (Homo sapiens), O14672. recombinant ADAM10, EDANS/DABCYL FRET peptide cleavage, 3 h. inhibition, % at 7 µM. 0.62% of 370,000 active. AID 720582, 2013;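 active = inhibition above a per-campaign cutoff equal to the mean of compounds falling between control-based bounds plus 3 SD, cut at about 20% in these data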;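 also: 0% = DMSO wells while the 100% control is not disclosed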
PLCg1 inh = PLC-gamma1 enzyme inhibitors, primary screen, biochemical, fluorescence, purified enzyme. 1-phosphatidylinositol 4,5-bisphosphate phosphodiesterase gamma-1 (Homo sapiens), P19174. fluorogenic substrate. inhibition, % at 12.2 µM. 0.84% of 370,000 active. AID 720700, 2013
ADAM17 inh = ADAM17 inhibitors, primary screen, biochemical, QFRET | Disintegrin and metalloproteinase domain-containing protein 17 (Homo sapiens), P78536 | 0.83% of 370,000 active | inhibition, % at 6.95 µM | recombinant ADAM17, EDANS/DABCYL FRET peptide cleavage | AID 720648, 2013;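 active = inhibition above the mean of compounds lying between control limits plus 3 SD, set per campaign, cut at about 8.5% in these data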;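 also: 0% = DMSO-only wells as the low control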
Target sequence (P78536 215-824 limits assumed): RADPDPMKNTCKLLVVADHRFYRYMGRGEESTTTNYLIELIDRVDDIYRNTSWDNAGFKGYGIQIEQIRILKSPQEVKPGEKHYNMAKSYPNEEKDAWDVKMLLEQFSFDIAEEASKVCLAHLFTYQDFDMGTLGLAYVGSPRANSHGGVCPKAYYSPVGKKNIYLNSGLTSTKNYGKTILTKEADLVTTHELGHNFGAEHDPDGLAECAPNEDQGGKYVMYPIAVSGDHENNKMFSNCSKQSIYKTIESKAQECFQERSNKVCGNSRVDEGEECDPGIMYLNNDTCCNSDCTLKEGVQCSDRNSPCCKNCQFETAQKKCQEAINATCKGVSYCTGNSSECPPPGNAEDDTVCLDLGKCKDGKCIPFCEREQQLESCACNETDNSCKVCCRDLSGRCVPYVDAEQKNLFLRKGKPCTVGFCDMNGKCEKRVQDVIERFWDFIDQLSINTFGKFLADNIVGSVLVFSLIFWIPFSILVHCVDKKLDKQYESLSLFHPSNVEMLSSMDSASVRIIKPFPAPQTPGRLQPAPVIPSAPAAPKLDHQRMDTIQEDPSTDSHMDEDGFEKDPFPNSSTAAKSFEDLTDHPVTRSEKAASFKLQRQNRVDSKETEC
PLCb3 inh = human PLC-beta3 inhibitors, primary screen, biochemical, fluorescence; 1-phosphatidylinositol 4,5-bisphosphate phosphodiesterase beta-3 (Homo sapiens), Q01970; Purified PLC-beta3, fluorogenic substrate; inhibition, % at 12.2 µM; 0.18% of 370,000 active; AID 720704, 2013; in the data active = inhibition above about 11%;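 also: 0% = median of compound wells on plate and 100% = full blocker control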
KLK7 zymogen act = proKLK7 zymogen activators, primary screen, biochemical, fluorescence intensity. 0.9% of 370,000 active. Kallikrein-7 (Homo sapiens), P49862. activation, % at 7 µM. purified proKLK7, EDANS-DABCYL substrate fluorescence; 100% is mature enzyme control, 0% vehicle. AID 652039, 2013;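 active = activation above the mean of all tested compounds plus 3 SD, computed per campaign excluding outliers beyond control limits, cut at about 13% in these data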
PLCg1 ctr = PLC-gamma1 enzyme inhibitors, counter-screen for PLC-beta3 inhibitor project, biochemical, fluorescence; 3.1% of 3,300 active; inhibition, % at 12.3 µM; shares compounds with PLCg1 inh; AID 743258, 2014; purified PLC-gamma1, fluorogenic substrate
PLCbeta3 conf = PLC-beta3 inhibitor confirmation, biochemical, fluorescence, purified enzyme | shares compounds with PLCg1 inh | fluorogenic substrate fluorescence | inhibition, % at 12.3 µM | 1% of 3,300 active; in the data active = inhibition above about 11%
hGIII sPLA2 conf = human group III sPLA2 inhibitors, confirmation, biochemical, QFRET, triplicate | recombinant hGIII-sPLA2, BODIPY PC-A2 QFRET fluorescence | shares compounds with HGIII-sPLA2 inh | AID 743280, 2014 | inhibition, % at 12.2 µM | 34% of 2,000 active;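 active = mean inhibition across triplicates above the hit cutoff set in the earlier primary screen, cut at about 19% in these data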;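 also: 0% = enzyme with DMSO and 100% = DMSO wells lacking enzyme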
BODIPY interf = 535nm fluorescence optical interference, confirmation, artefact control for HGIII-sPLA2 inhibitor project, biochemical, QFRET | shares compounds with HGIII-sPLA2 inh | BODIPY FL product fluorescence interference | inhibition, % at 12.2 µM | 8.5% of 2,000 active | AID 743282, 2014;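 active = average inhibition above the solvent-only control mean plus 3 SD, cut at about 6% in these data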;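 also: 0% = DMSO with substrate plus product and 100% = DMSO with substrate alone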
535nm interf DR = 535nm fluorescence optical interference, dose response, artefact control for HGIII-sPLA2 inhibitor project, biochemical, QFRET; shares compounds with HGIII-sPLA2 inh; BODIPY FL product fluorescence interference, cell-free; IC50, µM; 240 tested, under 10 active; AID 743455, 2014;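 active = IC50 at or below 10 µM; inactive = IC50 above 10 µM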
* hit, by the source's call; i = inactive; / = no result given. Rule as the data show it, unless noted: active = inhibition above about 9.5%; inactive = the rest.

SMILES | HGIII-sPLA2 inh | ADAM10 inh | PLCg1 inh | ADAM17 inh | PLCb3 inh | KLK7 zymogen act | PLCg1 ctr | PLCbeta3 conf | hGIII sPLA2 conf | BODIPY interf | others
CC[C@@]1(C(=O)OC)N[C@H](CN(C)S(=O)(=O)c2ccccc2)[C@@H]2C(=O)N(C)C(=O)[C@@H]21 | 0 | -3 | 1 | -4 | 1 | 0 | / | / | / | /
COc1ccc(/C=N/NC(=O)c2ccc3c(c2)OCCO3)cc1[N+](=O)[O-] | 24* | 1 | 11* | 1 | -3 | -1 | -10 | -3 | 7 | -3
S=C(NN=C1CCCCC1=NNC(=S)N1CCOCC1)N1CCOCC1 | -7 | -88 | -76 | -25 | -99 | 3 | / | / | / | /
Cc1cc(C)nc(N/N=C/c2cccc3ccccc23)n1 | 19* | -3 | -5 | -5 | 1 | 0 | / | / | -3 | -2
Cc1ccc(F)cc1NC(=S)NCCc1ccccc1 | 22* | 9 | 11* | 5 | 3 | 0 | -2 | -1 | 20* | -5
Cc1ccccc1NC(=S)c1nc2ccccc2[nH]1 | 45* | -1 | 10* | 2 | 3 | 0 | 0 | 1 | 31* | 3 | 535nm interf DR=>122
C/C(=N\NC(=O)c1ccc(CN2CCc3ccccc3C2)cc1)c1ccccc1O | 33* | -3 | -74 | 0 | -99 | -6 | / | / | 24* | -21
COc1cccc(NC(=O)CN(C)C(=O)c2ccccc2OCc2c(C)noc2C)c1 | 7 | -7 | 5 | -8 | 0 | 0 | / | / | / | /
Cc1c(NC(=O)CN2CCN(c3ccccc3)CC2)c(=O)n(-c2ccccc2)n1C | 5 | 12 | 0 | 2 | 4 | 0 | / | / | / | /
O=C(NCC1CCN(C(=O)C(=O)c2cccs2)CC1)c1ccc2c(c1)OCO2 | 1 | -1 | 1 | -4 | 2 | 0 | / | / | / | /
CN(C)S(=O)(=O)Oc1ccc(C(=O)Nc2ccc([N+](=O)[O-])cc2)cc1 | -2 | -2 | 3 | -1 | 2 | 1 | / | / | / | /
COCCNc1nc(NCc2cnc(C)cn2)c2sccc2n1 | 22* | -16 | -1 | -9 | -9 | -1 | / | / | -2 | -7
COc1ccccc1CC(=O)Nc1ccc(Cl)cc1C(=O)O | -4 | -17 | -6 | -7 | -8 | 1 | / | / | / | /
O=C(Nc1ccc(C(O)(C(F)(F)F)C(F)(F)F)cc1)c1ccc(F)cc1Cl | -8 | 16 | 3 | 6 | 1 | / | / | / | / | /
COc1ccc(C(=O)NC(=S)Nc2cccc(NC(=O)c3ccco3)c2)cc1[N+](=O)[O-] | 28* | -10 | 13* | 4 | 5 | 0 | -1 | 1 | 10 | 2
COc1cc(C2Nc3ccccc3C(=O)N2NS(C)(=O)=O)c([N+](=O)[O-])cc1OC (centres undefined) | 1 | -74 | -60 | -24 | -86 | 6 | / | / | / | /
O=C(O)CNS(=O)(=O)Cc1ccccc1 | 20* | -8 | -1 | -6 | -8 | 0 | / | / | 5 | -6
CC(C)(C)OC(=O)CNC(=O)c1[nH]cnc1C(=O)NCC(=O)OCc1ccccc1 | -23 | 6 | 1 | 0 | 1 | 0 | / | / | / | /
O=[N+]([O-])c1ccc(Nc2ccccc2O)c([N+](=O)[O-])c1 | -32 | 13 | 9.5* | 7 | 5 | 1 | 1 | -1 | / | /
O=C(Nc1cc2c(ccc3ccccc32)oc1=O)C1CCCCC1 | 23* | -65 | -4 | -29 | -9 | -2 | / | / | -3 | -4
O=S(=O)(NNc1ccc(Cl)nn1)c1ccc(F)cc1 | 19* | 6 | 1 | 1 | 3 | 0 | / | / | 15 | 8.3*
COC(=O)C1=C(C)N(Cc2ccc(C(F)(F)F)cc2)C(=NCc2ccc(OC)cc2)NC1c1ccccc1 (centres undefined) | 21* | 5 | 3 | 1 | -2 | 0 | / | / | -24 | -35
CC1CN(c2ccc([N+](=O)[O-])c(NCCOc3ccccc3)c2)CCN1 (centres undefined) | 39* | 15 | 8 | 2 | 11* | 0 | 0 | 1 | 10 | -25
COc1cc(C(=O)NNc2nc3cc4c(cc3s2)OCO4)cc(OC)c1OC | 19* | -4 | -13 | -3 | -10 | 1 | / | / | 18 | -5
O=C1c2ccccc2C(=O)N1c1nc2nccc(-c3ccccc3)n2n1 | 0 | i | -258 | -353 | -280 | 4 | / | / | / | /
SMILES | HGIII-sPLA2 inh | ADAM10 inh | PLCg1 inh | ADAM17 inh | PLCb3 inh | KLK7 zymogen act | PLCg1 ctr | PLCbeta3 conf | hGIII sPLA2 conf | BODIPY interf | others
COc1ccc(-c2nc3ccccc3c(=O)n2Cc2ccccc2)cc1COc1ccc(NC(C)=O)cc1 | 1 | -51 | -17 | -19 | -26 | / | / | / | / | /
S=C(Nc1ccccc1)c1ccccn1 | 8 | 2 | 11* | 5 | 12* | 0 | -4 | 0 | / | /
CC(C)(CO)Cc1cc(C(C)(C)C)c(O)c(C(C)(C)C)c1 | 20* | 13 | 11* | 0 | 4 | 0 | -7 | -4 | -2 | -9
CCCCCCCCN1C(=O)[C@@H](CC(=O)NCCc2ccccc2OC)C[C@@]2(C(=O)OC)C1=C[C@H](C1CCCC1)O[C@@H]2C | -4 | -3 | -2 | -4 | -5 | -1 | / | / | / | /
Cc1ccc2cc(C#N)c(SCC(=O)N3CCCc4ccccc43)nc2c1C | 20* | -8 | -2 | -3 | -6 | 0 | / | / | -3 | -4
CC(C)(C)c1ccc(OCC(=O)NNC(=S)NC(=O)c2ccccc2[N+](=O)[O-])c(Br)c1 | -3 | 15 | 3 | 6 | 0 | 1 | / | / | / | /
Cc1csc(NC(=S)NC(=O)c2ccccc2)n1 | 21* | 13 | 6 | 6 | 1 | 1 | / | / | 32* | 1 | 535nm interf DR=>122
